Measured values: paper PMC4336329 (PLoS ONE, 2015)
The whole screen tested about 310,000 compounds, of which about 14,000 (4.5%) showed an effect of 50% or more. Effects have a minus sign here. This excerpt belongs to a sample that is enriched for strong results.

target: human ether-à-go-go-related gene (hERG) potassium channel (human, UniProt Q12809); assay: primary screen, population patch clamp on CHO cells stably expressing hERG; higher = less effect of the substance
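Note: peak tail current of the secondary pulse compared with the same well before compound.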

human ether-à-go-go-related gene (hERG) potassium channel, sequence (Q12809 whole entry, looked up): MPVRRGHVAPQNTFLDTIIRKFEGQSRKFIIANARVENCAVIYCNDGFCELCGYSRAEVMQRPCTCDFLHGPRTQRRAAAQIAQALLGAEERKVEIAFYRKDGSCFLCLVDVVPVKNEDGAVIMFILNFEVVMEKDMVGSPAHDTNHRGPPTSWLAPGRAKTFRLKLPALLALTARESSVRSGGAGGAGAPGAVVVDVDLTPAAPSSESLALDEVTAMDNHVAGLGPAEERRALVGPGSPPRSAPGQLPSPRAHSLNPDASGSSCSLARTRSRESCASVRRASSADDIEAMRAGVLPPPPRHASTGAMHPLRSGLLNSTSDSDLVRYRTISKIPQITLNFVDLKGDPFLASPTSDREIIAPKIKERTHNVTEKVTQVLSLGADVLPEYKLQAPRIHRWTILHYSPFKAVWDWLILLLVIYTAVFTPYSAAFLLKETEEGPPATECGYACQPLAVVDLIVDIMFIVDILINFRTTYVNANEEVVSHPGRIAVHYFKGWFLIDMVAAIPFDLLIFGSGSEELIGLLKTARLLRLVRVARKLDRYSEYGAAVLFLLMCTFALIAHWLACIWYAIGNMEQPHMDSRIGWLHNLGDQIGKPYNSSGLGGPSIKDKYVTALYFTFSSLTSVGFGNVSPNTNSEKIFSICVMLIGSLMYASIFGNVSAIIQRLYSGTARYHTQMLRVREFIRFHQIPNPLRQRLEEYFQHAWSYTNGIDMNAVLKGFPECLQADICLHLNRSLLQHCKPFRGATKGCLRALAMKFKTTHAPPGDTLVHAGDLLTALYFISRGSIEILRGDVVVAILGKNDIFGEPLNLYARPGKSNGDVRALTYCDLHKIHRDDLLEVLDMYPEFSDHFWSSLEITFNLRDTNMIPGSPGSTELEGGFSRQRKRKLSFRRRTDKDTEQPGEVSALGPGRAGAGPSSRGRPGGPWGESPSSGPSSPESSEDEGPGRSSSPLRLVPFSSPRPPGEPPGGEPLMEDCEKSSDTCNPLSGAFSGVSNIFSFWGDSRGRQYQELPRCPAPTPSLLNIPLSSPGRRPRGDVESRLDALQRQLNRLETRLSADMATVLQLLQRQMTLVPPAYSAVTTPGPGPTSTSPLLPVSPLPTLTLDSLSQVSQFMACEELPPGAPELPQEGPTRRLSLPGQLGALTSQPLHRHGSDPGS

Row | Structure (SMILES) | hERG current change (%, negative = inhibition) at 10uM
1 | CCCNS(=O)(=O)c1ccc(OCC(=O)N2CCN(Cc3ccccc3)CC2)cc1 | -28.6%
2 | CC(=O)n1cc([C@H]2C=C(C(=O)NCc3ccccc3)O[C@@H](OCCCCO)C2)c2ccccc21 | -62%
3 | COc1c(F)c(F)c(C(=O)Nc2ccc(N3CCN(Cc4ccccc4)CC3)cc2)c(F)c1F | -14.6%
4 | Cc1cccc(NC(=O)CN2CCC(C(=O)c3ccc4c(c3)OCCO4)CC2)c1 | -54.2%
5 | COC(=O)/C(=C/c1c[nH]c2ccccc12)NC(C)=O | 6.31%
6 | Nc1ccc(C(=O)NC23CC4CC(CC(C4)C2)C3)cc1 | 16.3%
7 | COc1cc(C(=O)N2CCN(c3ccccc3O)CC2)ccc1OCC(=O)N1CCOCC1 | 3.06%
8 | Cc1ccc(S(=O)(=O)NCCC(=O)OCC(=O)NC(=O)c2cccn2C)cc1 | -12.5%
9 | O=C(NCCc1c[nH]c2ccccc12)c1ccco1 | 3.71%
10 | COC(=O)N/N=C/c1c[nH]c2ccccc12 | 14.5%
11 | COc1cccc(CNc2ncnc3cc(OC)c(OC)cc23)c1 | -11.6%
12 | CC(C)OC(=O)Nc1ccc2c(c1)N(C(=O)CCN(C)C)c1ccccc1CC2.Cl | -20.8%
13 | Cc1cc(NC(=O)CN2C(=O)NC(c3ccccc3)(c3ccc(C)c(C)c3)C2=O)no1 (centres unmarked) | -48.5%
14 | CN1CCc2c(c3ccccc3n2Cc2ccccc2)C1.Cl | -71.2%
15 | COc1ccc2[nH]c(=O)c(CN(C(=O)c3cccnc3)c3cccc(C)c3)cc2c1 | 11.5%
16 | COc1ccccc1N1CCN(C(=O)c2ccc(S(=O)(=O)N3CCCCC3)cc2)CC1 | -10.2%
17 | COc1ccc(N2C(=O)C3C(C2=O)C3(c2ccccc2)c2ccccc2)cc1 (centres unmarked) | 0.0654%
18 | COc1ccc(/C=N/Nc2nnc(C)n2N)cc1OC(C)=O.Cl | 14.3%
19 | C=CCn1c(C)cc(C(=O)COC(=O)c2cncc(Br)c2)c1C | -55.9%
20 | Cc1ccccc1COC(=O)c1cc([N+](=O)[O-])ccc1N1CCOCC1 | -18.8%
21 | Cc1ccc(C(=O)NCC(=O)OCc2nnc(-c3ccccc3)o2)cc1 | -31.6%

Row | Structure (SMILES) | hERG current change (%, negative = inhibition) at 10uM
22 | CCOCCn1c(CN2CCN(C(=O)c3ccco3)CC2)nc2c1c(=O)n(C)c(=O)n2C | -3.37%
23 | O=C1NC(=O)N(c2ccccc2)C1=O | 19.9%
24 | Cc1ccc(C)c(-n2c(SCC(=O)Nc3nnc(C)s3)nnc2-c2ccoc2C)c1 | 5.96%
25 | Cc1cnc(NC(=O)CSC(=S)N2CCOCC2)s1 | 15.4%
26 | COc1ccc(C(=O)/C=C2\Sc3ccccc3N2C)cc1 | 11.1%
27 | O=C(NCCCn1ccnc1)c1ccc(C(F)(F)F)cc1 | -10.8%
28 | CCOc1ccc(NC(=O)C2CCCN(c3c(CC)c(C)nc4ncnn34)C2)cc1 (centres unmarked) | -65.8%
29 | CCc1ccc(NC(=S)N(CCCN2CCOCC2)Cc2ccco2)cc1 | -12.6%
30 | CCOC(=O)CC1CCCCN1Cc1cn[nH]c1-c1ccc(F)cc1F (centres unmarked) | -64.8%
31 | Cc1cc(C)cc(OCC(=O)NNC(=O)c2ccccn2)c1 | -34.6%
32 | CCN1CCCC1CNC(=O)Cn1cnc2sc(C)c(S(=O)(=O)N3CCC(C)CC3)c2c1=O (centres unmarked) | -14.5%
33 | COc1ccc(/C=C/c2cc(C(F)(F)F)[nH]c(=O)n2)cc1OC | -6.91%
34 | Cc1ccccc1NC(=O)CN(C)S(=O)(=O)c1ccc(-c2ccc(=O)[nH]n2)s1 | -78.6%
35 | O=C(NCCN1CCOCC1)c1cccc(S(=O)(=O)N(Cc2ccccc2)c2ccccc2)c1 | -19.3%
36 | Cc1[nH]c2ccccc2c1/C=N/NC(N)=S | 2.1%
37 | O=C(NN1C(=O)C2C3C=CC(C4CC34)C2C1=O)c1ccc(Br)cc1 (centres unmarked) | 22.8%
38 | CS(=O)(=O)Nc1ccc(C(=O)NCCSCc2ccccc2)cc1 | -45.1%
39 | Cc1ccc(-c2cc(C(F)F)n3ncc(C(=O)N4CCCc5ccccc54)c3n2)cc1 | 3.94%
40 | CCOC(=O)c1c(NC(C)=O)sc2c(O)c(Br)ccc12 | 6.88%
41 | COc1ccc(NC(=O)N2CCCC2C(=O)NCC2CCCCC2)cc1 (centres unmarked) | 0.904%
42 | Cc1ccc(C)c(NS(=O)(=O)c2ccc(-c3cnc(C4CC4)o3)cc2)c1 | 4.27%

Row | Structure (SMILES) | hERG current change (%, negative = inhibition) at 10uM
43 | CCOc1ccc(C(=O)NC(C(=O)NCCc2ccc(S(N)(=O)=O)cc2)C(C)C)cc1 (centres unmarked) | 13.4%
44 | O=S(=O)(Nc1cccc(-n2cnnn2)c1)c1cccc(Cl)c1 | 16.2%
45 | Cc1cccc(C)c1NC(=O)Cn1c(=O)n(CCCC(=O)NC2CCN(Cc3ccccc3)CC2)c(=O)c2ccccc21 | -58.6%
46 | Cc1cnc(NC(=O)CCCNC(=O)c2ccc(Cl)cc2)s1 | 12.8%
47 | CCN1CCn2c3c(c4cc(C)ccc42)CCCC31 (centres unmarked) | -54.2%
48 | COc1ccc(OC)c(CN2CCN(Cc3cc(=O)oc4cc(O)ccc34)CC2)c1 | -74.8%
49 | CCN(CC)S(=O)(=O)c1cccc(-c2nnc(SCC(=O)NC3CCCC3)n2N)c1 | 19%
50 | COC(=O)C(C)Sc1nc2c(c(=O)n1-c1ccccc1)SCC2 (centres unmarked) | -6.49%
51 | CCc1ccc(NC(=O)c2cnn(-c3ccccc3)c2C)cc1 | 2.7%
52 | CC(OCC(O)CNCC1COc2ccccc2O1)c1ccc(Cl)cc1 (centres unmarked) | -22.7%
53 | NC(=O)c1cc(S(=O)(=O)NCc2ccc(F)cc2)cs1 | 3.37%
54 | N#Cc1ccc(S(=O)(=O)N2CCN(CC(=O)Nc3ccccc3C(=O)NC3CC3)CC2)cc1 | -73.9%
55 | COc1ccc2cc(CCNC(=O)c3cccc([N+](=O)[O-])c3)c(=O)[nH]c2c1 | -79.2%
56 | Cc1ccc(CSc2nc3c(c(N(C)C)n2)CCCC3)cc1 | -5.63%
57 | CSc1ccc(CNC(=O)c2ccc(NC(=O)C3=CSCCO3)cc2)cc1 | 28.4%
58 | O=S(=O)(NC1CCCCC1N1CCCCC1)c1ccc(Cl)cc1 (centres unmarked) | -5.16%
59 | O=C(COc1ccc(-n2ccnc2)cc1)Nc1cccc(F)c1 | -54.6%
60 | Cc1ccc(C)c(S(=O)(=O)N2CCN(C(=O)CCc3nc4ccccc4c(=O)[nH]3)CC2)c1 | -47.1%
61 | O=C(COc1ccccc1Cl)NCCCNC(=O)c1cnccn1 | 5.28%
62 | CCOC(=O)N1CCC(NC(=O)CCC(=O)N2CCOc3ccccc32)CC1 | 8.3%
63 | COCC1CCN(C(=O)c2oc3c(F)cccc3c2C)C1 (centres unmarked) | 0.639%

Row | Structure (SMILES) | hERG current change (%, negative = inhibition) at 10uM
64 | CSc1ncccc1C(=O)OCC(=O)N1CC(=O)Nc2ccccc21 | 8.21%
65 | O=c1c2c(ncn2C2CCCC2)n(Cc2ccccc2)c(=O)n1CCOc1ccccc1 | -8.64%
66 | O=C(NNc1ncccc1-n1cccc1)c1ccc(Cl)cc1 | -15.4%
67 | CO/N=C/c1ccc(N2CCN(C(=O)c3ccc(Cl)cc3Cl)CC2)c([N+](=O)[O-])c1 | -53.1%
68 | Cc1cccc(C(=O)NC(=S)N2CCN(C(=S)NC(=O)c3cccc(C)c3)CC2)c1 | -0.873%
69 | CCC(Cc1c(I)cc(I)c(N)c1I)C(=O)O (centres unmarked) | -0.155%
70 | CCN1CCCC1CNC(=O)c1cc(OC)c(OC)c(OC)c1 (centres unmarked) | 12.8%
71 | COc1cccc(NC(C)C(=O)N2CC(C)OC(C)C2)c1 (centres unmarked) | -1.96%
72 | O=C(OCCN=C1NS(=O)(=O)c2ccccc21)c1ccncc1 | -1.44%
73 | Cc1ccc(-c2ocnc2C(=O)N2CCOCC2)cc1 | 21.4%
74 | CC(C)Cn1c(N)c(C(=O)COC(=O)c2cccc(Cl)c2)c(=O)n(C)c1=O | -6.08%
75 | COc1ccc(-n2c(Cc3cccn3C)nnc2SCC(=O)Nc2nc(C)cs2)cc1 | -6.16%
76 | Cc1ccc(SCc2nc3ccccc3n2CC(=O)Nc2ccc(Cl)cc2)cc1 | -8.31%
77 | CC(C)NC(=O)COc1coc(CN2CCN(Cc3ccccc3)CC2)cc1=O | 11.9%
78 | CN(C(=O)c1ccnn1C)C1CCCN(Cc2ccccc2F)C1 (centres unmarked) | 15.2%
79 | COc1cccc(CN2CCC(C(=O)N3CCN(c4ccccc4F)CC3)CC2)c1OC.O=C(O)C(=O)O | -10.2%
80 | CN(C(=O)c1cccc(N2C(=O)C3C4C=CC(C4)C3C2=O)c1)C1CCCCC1 (centres unmarked) | 0.921%
81 | COc1cc(C(=O)OCC(=O)c2cc(C)n(CC3CCCO3)c2C)cc(OC)c1C (centres unmarked) | -68%
82 | OC(COc1ccc(OCc2ccccc2)cc1)CN1CCOCC1 (centres unmarked) | -17%
83 | CCOC(=O)N1CCC(NC(=O)CS(=O)(=O)Cc2nc(-c3cccc(OC)c3)oc2C)CC1 | -54.2%
